ClpP mod: qHTS Assay for Activators of ClpP; ATP-dependent Clp protease proteolytic subunit (Bacillus subtilis (strain 168)), P80244; purified B. subtilis ClpP, FRET peptide cleavage, 20 min; Potency, µM (titrated, usually from 57.5 µM), for inactives: at the top dose activity change, negative = active; 340,000 compounds, 1.9% hits; AID 651965, 2013; active = well fitted falling curve with a large enough effect; inconclusive = small, poorly fitted or top-dose-only effect; inactive = no such curve, though single readings can be large or run the other way; note: potency is the fitted concentration of half-maximal effect; the source files actives as falling curves though it sought activators and does not explain the sign; nearly all actives have a fitted effect of over 65% in size
Target sequence (P80244 whole entry, looked up): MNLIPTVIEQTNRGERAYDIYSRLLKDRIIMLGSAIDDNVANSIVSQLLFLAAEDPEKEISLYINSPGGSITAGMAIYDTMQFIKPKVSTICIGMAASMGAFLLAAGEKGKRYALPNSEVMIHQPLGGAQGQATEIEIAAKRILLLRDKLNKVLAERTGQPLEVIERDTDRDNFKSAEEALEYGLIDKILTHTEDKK
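ClpP 10 microg/mL final, pH 8 Tris/KCl buffer with BSA, glycerol, Tween-20; compound pinned in; FRET-FV substrate; RT 20 min; Ex320/Em430; ΔFRET vs ADEP 5.8 microM, DMSO, no enzyme.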
D3 antag: qHTS of D3 Dopamine Receptor Antagonist: qHTS. D(3) dopamine receptor (Homo sapiens), P35462. 360,000 compounds, 2.5% hits. max response, negative = inhibition, %. AID 652054, 2013. D3R cells, DiscoveRx beta-arrestin luminescence, antagonist mode; active compounds read low; in the data active = max response below about -50%; inconclusive = no clear call, values can overlap the other calls; note: % is set by controls: 0 for no effect and ±100 for the full control effect
Target sequence (P35462 whole entry, looked up): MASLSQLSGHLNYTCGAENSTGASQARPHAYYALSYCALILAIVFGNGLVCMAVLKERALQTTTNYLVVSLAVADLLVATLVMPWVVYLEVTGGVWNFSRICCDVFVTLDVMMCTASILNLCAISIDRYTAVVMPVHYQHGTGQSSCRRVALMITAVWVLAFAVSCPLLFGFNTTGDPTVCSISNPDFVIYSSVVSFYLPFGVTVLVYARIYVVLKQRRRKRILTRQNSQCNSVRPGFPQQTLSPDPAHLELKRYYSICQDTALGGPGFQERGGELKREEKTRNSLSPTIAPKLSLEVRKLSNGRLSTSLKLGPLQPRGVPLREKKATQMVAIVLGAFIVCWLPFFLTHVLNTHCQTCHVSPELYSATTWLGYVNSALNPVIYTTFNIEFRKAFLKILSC
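Cells expressing the human receptor were seeded at 1500 cells/well, incubated overnight at 37 degrees C in 5% CO2, then exposed to library compounds with dopamine controls for 90 minutes at 37 degrees C before luminescent detection.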
IL-1B inflam inh: qHTS for Inhibitors of Inflammasome Signaling: IL-1-beta AlphaLISA Primary Screen; activity change, % at 57.5 µM; 360,000 compounds, 4.7% hits; AID 743279, 2014; THP-1 LPS/ATP IL-1B secretion, AlphaLISA, 16 h; active compounds read low; in the data active = activity change below about -50%; inconclusive = mostly about -30% to -49%; note: % is set by controls: 0 for no effect and ±100 for the full control effect
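THP-1 cells pretreated 1 hr with compounds (up to 57.5 uM final), then stimulated with LPS (250 ng/mL final) plus ATP (1.25 mM final); secreted IL-1B measured by AlphaLISA after 16 hr, decreased signal indicating inhibition.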
TDP1 cell CPT: qHTS for Inhibitors of human tyrosyl-DNA phosphodiesterase 1 (TDP1): qHTS in cells in presence of CPT; chicken DT40 Tdp1-/-;hTDP1 cells + 20 nM CPT, ATP luminescence, 48 h; Potency, µM (series often up to 46.2 µM), for the others: at the top dose activity change, negative = growth inhibition, most hits filed as inhibitors; 420,000 compounds, 12% hits; AID 686979, 2013; note: potency is the fitted concentration of half-maximal effect; % is set by controls: 0 for no effect and ±100 for the full control effect; nearly all actives have a fitted effect of over 55% in size
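Cell growth measured by CellTiter-Glo luminescence after a minimum 48 h, 37 C compound exposure with 20 nM CPT in Tdp1-knockout DT40 cells stably expressing hTDP1, seeded 400/well; qHTS titration format.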
D3 ag: qHTS of D3 Dopamine Receptor Agonist: qHTS; D(3) dopamine receptor (Homo sapiens), P35462; D3R DiscoveRx beta-arrestin cells, luminescence, 90 min; max activation, %; 410,000 compounds, 0.58% hits; AID 652048, 2013; in the data active = max activation above about 30%; note: 0% is about no effect
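Agonist-mode cell screen: cells plated at 1500/well and incubated overnight at 37 °C, then exposed to library compounds for 90 min at 37 °C. Detection reagent was added for 30–60 min at room temperature, and luminescence was read.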
TDP1 cell noCPT: qHTS for Inhibitors of human tyrosyl-DNA phosphodiesterase 1 (TDP1): qHTS in cells in absence of CPT; DT40 Tdp1-/- hTDP1 cells, no CPT, ATP luminescence, 48 h; Potency, µM (highest dose often 46.2 µM), without a hit: top-dose activity change, negative = growth inhibition, actives largely listed as inhibitors; 420,000 compounds, 15% hits; AID 686978, 2013; note: potency is the fitted concentration of half-maximal effect; % is set by controls: 0 for no effect and ±100 for the full control effect; nearly all actives have a fitted effect of over 55% in size
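Readout: luminescence from CellTiter-Glo after 30 min in the dark at RT. Cells: DT40 Tdp1-/- with stable hTDP1, 400/well. Exposure: compounds alone, ≥48 hr, 37 °C.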
Starred values were filed as active, the others as inactive; i = inactive; ? = inconclusive; / = not tested or not shown; [ ] = remark or other dose. Compounds with a hit are over-represented: about 21% of the library has one in this group of screens. Unless noted, calls come from the whole dose curve; as a rule, active = well fitted inhibition curve with a large enough effect; inconclusive = small, poorly fitted or top-dose-only effect; inactive = flat fitted curve, though single readings scatter.

SMILES | ClpP mod | D3 antag | IL-1B inflam inh | TDP1 cell CPT | D3 ag | TDP1 cell noCPT
CCOC(=O)C1=C(N)n2c(s/c(=C\c3cccnc3)c2=O)=C(C(=O)OC)C1c1cccnc1 (configuration not stated) | -3% | -20 | 3 | -27% | -4 | -29%
NC1=NC(c2cccc(Cl)c2)N(CCc2ccc(F)cc2)C(N)=N1 (configuration not stated) | / | -3 | / | ? | -2 | 23µM*
Cc1cc(NC(=O)c2ccc3[nH]c(C)c(C)c3c2)ccn1 | -1% | -1 | -58* | 21µM* | -12 | 26µM*
O=C1c2ccccc2C(=O)C1c1nccc2ccccc12 | 0% | 6 | 22 | 10µM* | -1 | 12µM*
CCOC(=O)C1=C(N)Oc2ccc3ccccc3c2C1c1ccc(O)cc1 (configuration not stated) | -1% | 13 | -12 | ? | -13 | ?
COc1ccc(S(=O)(=O)N(C)C[C@@H]2Oc3c(NS(=O)(=O)c4cn(C)cn4)cccc3C(=O)N([C@@H](C)CO)C[C@@H]2C)cc1 | -9% | 1 | 14 | 10% | 8 | -6%
Cc1cc(C)c(NC(=O)c2cccs2)c(C)c1NC(=O)c1cccs1 | / | 2 | -2 | -3% | 5 | 0%
CCC1COC(c2cccn2Cc2ccccc2Cl)=N1 (configuration not stated) | 1% | 13 | 14 | -5% | 0 | -3%
COc1ccc(Cl)cc1NC(=O)Cn1nc(Cc2ccncc2)c2ccccc2c1=O | 2% | / | / | ? | -10 | 23µM*
CCOC(=O)[C@@H]1[C@H]2COc3ccccc3[C@@H]2N2C(=O)N(c3ccc(F)cc3)C(=O)[C@]12C | -1% | -9 | 6 | -2% | 1 | -10%
CC(C)(C)C1=CC(=O)C(N2CCOCC2)=CC1=O | -4% | -2 | 35 | 7.3µM* | 1 | 21µM*
O=C(N/N=C/c1cccs1)c1ccccn1 | -3% | -6 | -25 | -5% | -8 | -25%
CNC(=S)N1N=C(c2ccc(C)cc2)CC1c1ccc(OC)c(OC)c1 (configuration not stated) | 1% | 19 | -16 | ? | -6 | 15µM*
NC(=O)CCCCC1CCSS1 (configuration not stated) | / | / | / | 7% | -15 | -3%
CC(=O)C1=NN(c2ccccc2)C(c2cccs2)N1c1ccc(N(C)C)cc1 (configuration not stated) | -2% | -19 | -72* | 2.2µM* | -18 | 4µM*
COc1ccc(-c2cc(NC(C)=O)c3ncc(-c4ccc(OC)c(OC)c4)n3c2)c(OC)c1 | 4% | 63 | -59* | 23µM* | 10 | 21µM*
C(=C\c1ccc2ccccc2n1)/c1ccccc1 | -28% | 28 | 6 | ? | -7 | ?
CC(NC(=O)COc1cccc(Br)c1)C(=O)O (configuration not stated) | 28µM* | 36 | 34 | 1% | -2 | -17%
Clc1ccc(CN(CC2CCCO2)C(c2cccs2)c2nnnn2C2CCCC2)cc1 (configuration not stated) | -1% | -3 | -22 | 7.3µM* | 2 | 6.5µM*
COc1ccc2ncc3c(-c4ccccc4)nn(-c4ccc(C)c(C)c4)c3c2c1 | ? | / | / | 12µM* | 3 | 9.2µM*
O=C(Nc1nc2c(F)cc(F)cc2s1)c1ccc([N+](=O)[O-])o1 | 0% | -10 | 0 | 15µM* | -3 | 10µM*
COc1ccc2[nH]c3c(c2c1)CCN1C(=O)C(CC(=O)NCc2ccc(OC)c(OC)c2)C[C@H](C(=O)N2CCOCC2)[C@@]31C (some centres not stated) | 1% | -2 | -6 | 1% | 4 | -15%
Cn1c(=O)c2c(SCC(=O)NCc3ccco3)nc(CC(C)(C)C)nc2n(C)c1=O | 0% | 31 | 24 | ? | 3 | 18µM*
Nc1ccc(-c2nc3c(Cl)cc(N)cc3[nH]2)cc1 | ? | 9 | ? | 5.8µM* | -3 | 7.3µM*
O=C(N/N=C/c1cccnc1)c1cc(O)c(O)c(O)c1 | / | -18 | -20 | ? | 2 | ?
SMILES | ClpP mod | D3 antag | IL-1B inflam inh | TDP1 cell CPT | D3 ag | TDP1 cell noCPT
COc1ccc(-c2cc(NC(C)=O)c3ncc(-c4ccccc4)n3c2)cc1OC | -3% | 50 | -25 | ? | 14 | ?
N#C/C(=C\c1c[nH]c2ccccc12)C(N)=O | -1% | 9 | -15 | ? | 0 | ?
Cc1ccccc1-n1ncc2c1CC(C)(C)CC2NC(=O)C1CCC1 (configuration not stated) | -1% | 0 | 52 | 2% | -1 | -3%
CCOc1c(Br)cc(C(=O)OCC(=O)N2CCc3ccccc3C2)cc1OC | -4% | -22 | -8 | ? | 0 | 26µM*
O=C(Nc1ccc(S(=O)(=O)N2CCOCC2)cc1)c1ccc(=O)[nH]c1 | -2% | 1 | 14 | 0% | 4 | 4%
Cc1ccc(Cn2c(CN3CCC(C(=O)NCc4cccnc4)CC3)cc3ccccc32)cc1 | -1% | / | / | ? | -1 | ?
NCCSC1CC(=O)N(Cc2ccc(F)cc2)C1=O (configuration not stated) | / | 5 | 6 | -19% | -8 | -1%
CC(=O)[C@@H]1[C@@H](C)N(Cc2ccccc2)C(=O)N[C@H]1c1cccc(C(F)(F)F)c1 | 0% | 0 | 22 | -18% | 12 | ?
O=c1cc(CN2CCN(c3ccc(F)cc3)CC2)c2cc3c(cc2o1)CCCC3 | 0% | -21 | 35 | 18µM* | -38 | ?
CC(=O)OCCNc1cc(Sc2nc3ccccc3[nH]2)c2nonc2c1[N+](=O)[O-] | -3% | -79* | -101* | 2.3µM* | -28 | 4.1µM*
COc1ccc(Nc2nc(N)nc(CSC(=S)N3CCN(c4ccccc4)CC3)n2)cc1 | -1% | -13 | -15 | ? | 3 | 18µM*
CCc1ccc(-c2nn(-c3ccccc3)cc2C2SCC(=O)N2Cc2ccco2)cc1 (configuration not stated) | -7% | 10 | -25 | ? | 3 | ?
Cc1ccc(F)cc1NC(=O)Nc1cc(C(C)(C)C)nn1C | 1% | 3 | -13 | 12% | 1 | -14%

Source: PubChem (National Center for Advancing Translational Sciences (NCATS))
